Source: PubChem BioAssay (NCATS)
“And” between values parts separate entries of the source, which are not always exact repeats. Equal entries are not always repeated. Results filed as inconclusive are left out. The source made the active and inactive calls. Unless noted, calls follow the shape of the dose curve; as a rule, active = well fitted curve in the direction sought with a large enough effect; inconclusive = small, poorly fitted or top-dose-only effect, or another doubt; inactive = no such curve, though single readings can be large; an effect the other way counts as inactive or inconclusive.

What was measured:
[1] = P-glycoprotein substrates identified in KB-8-5-11 adenocarcinoma cell line, qHTS therapeutic library screen (AID 1346987); also: nearly all actives have a fitted effect of over 65% in size; also: potency is read from the fitted curve at half-maximal effect
Outline: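 Steps: plate 500 KB-8-5-11 cells/well in DMEM + 10% FCS (colchicine removed); pin compounds in dose-response; incubate 72 h, 37 degree C, 5% CO2; add CellTiter-Glo, 5 min; read luminescence.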

[2] = system: Zika virus NS2B-NS3 protease (unlinked complex); experiment: Primary screen GU Rhodamine qHTS for Zika virus inhibitors: Unlinked NS2B-NS3 protease assay (AID 1347159); also: % is scaled to controls: 0 for no effect and ±100 for the full control effect; nearly all actives have a fitted effect of over 60% in size
Outline: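 Noncovalent NS2B hydrophilic domain–NS3 protease domain complex (25 nM) preincubated 15 min at room temperature with compounds (up to 114 microM) in 10 mM Tris-HCl pH 8.0, 0.01% Tween 20; 1.5 microM Rhodamine110 substrate added, fluorescence change over 15 min fitted to Hill equation.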

[3] = system: Zika virus NS2B-NS3 protease (linked construct); experiment: Primary screen NINDS Rhodamine qHTS for Zika virus inhibitors (AID 1347160); also: nearly all actives have a fitted effect of over 55% in size; as to activity change, negative = inhibition: % is scaled to controls: 0 for no effect and ±100 for the full control effect
Outline: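 Purified linked NS2B-NS3 protease (NS2B hydrophilic domain joined to NS3 protease by flexible linker), 25 nM in 10 mM Tris-HCl pH 8.0, 0.01% Tween 20. Compounds titrated, 15 min preincubation at room temperature; 1.5 microM Rhodamine110 substrate, FITC fluorescence change over 15 min.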

[4] = Primary qHTS for inhibitors of nuclear receptor binding SET domain protein 2 (NSD2) in an RCH-ACV wild type WT cells (2C) (AID 1645877); also: nearly all actives have a fitted effect of over 70% in size; also: potency is read from the fitted curve at half-maximal effect
[5] = system: HaCat; experiment: Cytotoxic Profiling of Annotated Libraries Using Quantitative High-Throughput Screening (AID 1296008); details: Five cell lines viability, CellTiter-Glo ATP luminescence, 48-72 h; max response: stronger effect = lower value; also: nearly all actives have a fitted effect of over 60% in size; also: potency is read from the fitted curve at half-maximal effect; as to max response: % is scaled to controls: 0 for no effect and ±100 for the full control effect
Outline: (§1)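 Compounds were pin-transferred onto cells and incubated 48 or 72 hr at 37 degree Celsius, 95% humidity. CellTiter-Glo was added, plates sat 10 min at room temperature, then ATP-coupled luminescence was imaged as the viability read-out.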

[6] = system: KB-3-1; experiment: as above; details: Five cell lines viability, CellTiter-Glo ATP luminescence, 48-72 h; max response: stronger effect = lower value
Outline: as §1

[7] = system: HACAT; experiment: qHTS assay to identify novel small-molecules to repurpose for Merkel cell carcinoma treatment (AID 1296009); details: MCC and control cell lines, CellTiter-Glo viability, 72 h; at 44.8 µM (top of the series) unless noted; also: nearly all actives have a fitted effect of over 60% in size
Outline: (§2)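 qHTS format: cells treated with library compounds in DMSO across 8 (NPC) or 11 (MIPE) concentrations. Readout after 72 hr at 37 degree celsius was CellTiter-Glo luminescence.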

[8] = system: HeLa; experiment: Primary qHTS to identify gynecologic anti-cancer compounds using libraries of approved drugs and bioactive compounds (AID 1345084); details: Gynecologic cancer cell panel viability, ATPlite luminescence, 48 h; series mostly up to 57.5 µM; also: nearly all actives have a fitted effect of over 55% in size; also: potency is read from the fitted curve at half-maximal effect
Outline: (§3)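 Cells, 1,000 per well, were allowed to settle for 16 h at 37 C before compound addition. Five concentrations were tested for 48 h, and viability was read by ATPlite luminescence after 15 min at room temperature.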

[9] = system: SKOV3; experiment: as above; details: Gynecologic cancer cell panel viability, ATPlite luminescence, 48 h; series mostly up to 57.5 µM
Outline: as §3

[10] = P-glycoprotein substrates identified in KB-3-1 adenocarcinoma cell line, qHTS therapeutic library screen (AID 1346986); also: nearly all actives have a fitted effect of over 60% in size
Outline: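 Resistance attributable to P-gp was assessed by comparing AC50 in KB-8-5-11 with parental KB-3-1 and by tariquidar reversal. Cells were exposed 72 h and viability read by CellTiter-Glo.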

[11] = target: Glutathione peroxidase 1 (Homo sapiens) (UniProt P07203); experiment: Primary qHTS Assay for Inhibitors of Recombinant Selenoprotein Glutathione Peroxidase 1 (GPX1) (AID 1845191); also: nearly all actives have a fitted effect of over 65% in size
Glutathione peroxidase 1 (Homo sapiens), sequence (P07203 whole entry, looked up): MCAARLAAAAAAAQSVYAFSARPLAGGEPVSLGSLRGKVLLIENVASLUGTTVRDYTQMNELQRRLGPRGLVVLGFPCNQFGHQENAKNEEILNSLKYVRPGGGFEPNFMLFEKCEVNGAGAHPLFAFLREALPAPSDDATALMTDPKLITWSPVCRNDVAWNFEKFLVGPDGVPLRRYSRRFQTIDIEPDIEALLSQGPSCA
Outline: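 Recombinant GPX1 (10 nM final) was preincubated with compound for 30 min at room temperature, then reacted with 1 mM GSH, 0.5 mM CHP, 0.5 mM NADPH and 100 nM glutathione reductase; NADPH fluorescence (340/450 nm) was read at 0 and 15 min.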

[12] = system: CRL-7250; experiment: qHTS assay to identify novel small-molecules to repurpose for Merkel cell carcinoma treatment (AID 1296009); details: MCC and control cell lines, CellTiter-Glo viability, 72 h; series mostly up to 92 µM; also: nearly all actives have a fitted effect of over 60% in size
Outline: as §2

[13] = target: Cytochrome P450 2D6 (Homo sapiens) (UniProt P10635); experiment: Cytochrome P450 family 2 subfamily D member 6 (CYP2D6) small molecule antagonists: luciferase biochemical (cell-free) qHTS assay (AID 1645840; active = well fitted curve in the direction sought with a large enough effect in the repeat runs; an effect the other way counts as inactive or inconclusive; also: % is scaled to controls: 0 for no effect and ±100 for the full control effect; nearly all actives have a fitted effect of over 55% in size)
Cytochrome P450 2D6 (Homo sapiens), sequence (P10635 whole entry, looked up): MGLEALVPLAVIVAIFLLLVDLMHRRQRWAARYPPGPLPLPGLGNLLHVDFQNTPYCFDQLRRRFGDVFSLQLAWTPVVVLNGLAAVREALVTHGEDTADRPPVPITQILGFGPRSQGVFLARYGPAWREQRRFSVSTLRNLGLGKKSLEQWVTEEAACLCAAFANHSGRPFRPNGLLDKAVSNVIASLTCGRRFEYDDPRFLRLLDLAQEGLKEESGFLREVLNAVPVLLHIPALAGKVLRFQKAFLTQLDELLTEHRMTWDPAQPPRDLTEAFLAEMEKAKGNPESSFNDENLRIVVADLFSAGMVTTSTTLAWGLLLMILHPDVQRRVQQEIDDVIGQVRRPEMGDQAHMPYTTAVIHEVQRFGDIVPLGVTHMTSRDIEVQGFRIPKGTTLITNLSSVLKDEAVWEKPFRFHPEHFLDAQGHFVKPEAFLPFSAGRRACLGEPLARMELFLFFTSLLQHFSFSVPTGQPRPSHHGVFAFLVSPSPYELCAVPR
Outline: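 P450-Glo luminescent screen: recombinant CYP2D6 enzyme–proluciferin substrate mix preincubated with compound 10 min at room temperature, then NADPH regeneration added for 1 h at room temperature. Detection reagent added for 20 min; luciferin light read as relative luminescence units.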

[14] = target: Cytochrome P450 2C9 (Homo sapiens) (UniProt P11712); experiment: Cytochrome P450 family 2 subfamily C member 9 (CYP2C9) small molecule antagonists: luciferase biochemical (cell-free) qHTS assay (AID 1645842; active = well fitted curve in the direction sought with a large enough effect in the repeat runs; an effect the other way counts as inactive or inconclusive; also: % is scaled to controls: 0 for no effect and ±100 for the full control effect; nearly all actives have a fitted effect of over 55% in size)
Cytochrome P450 2C9 (Homo sapiens), sequence (P11712 whole entry, looked up): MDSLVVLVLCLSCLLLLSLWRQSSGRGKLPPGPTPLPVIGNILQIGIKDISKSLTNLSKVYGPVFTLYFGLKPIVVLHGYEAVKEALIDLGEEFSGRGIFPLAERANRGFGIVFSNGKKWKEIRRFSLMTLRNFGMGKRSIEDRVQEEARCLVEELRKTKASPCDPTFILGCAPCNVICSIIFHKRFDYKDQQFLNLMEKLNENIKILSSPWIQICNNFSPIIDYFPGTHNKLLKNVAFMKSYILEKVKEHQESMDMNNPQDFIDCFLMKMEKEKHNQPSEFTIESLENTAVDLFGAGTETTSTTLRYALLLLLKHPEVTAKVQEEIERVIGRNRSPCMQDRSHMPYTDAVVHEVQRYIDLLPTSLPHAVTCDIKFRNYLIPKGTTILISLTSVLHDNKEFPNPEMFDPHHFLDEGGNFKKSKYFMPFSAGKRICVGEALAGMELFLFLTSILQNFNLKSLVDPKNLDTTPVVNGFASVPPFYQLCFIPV
Outline: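 Luminescence, after 20 min with luciferin detection reagent, reflected CYP2C9 turnover during a 1 h NADPH-driven reaction at 37C. Enzyme-substrate mix contained 0.4% bovine serum albumin and was preincubated with compound 10 min at room temperature.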

[15] = target: Catechol O-methyltransferase (Homo sapiens) (UniProt P21964); experiment: Confirmatory Screen for Target Class Profiling of Small Molecule Inhibitors of Methyltransferases (AID 1745852; calls by dose curve; also: potency is read from the fitted curve at half-maximal effect; as to activity change, negative = inhibition: % is scaled to controls: 0 for no effect and ±100 for the full control effect); details: MTase-Glo luminescence, SAH detection, recombinant enzyme; measured here: COMT max response; stronger effect = lower value
Catechol O-methyltransferase (Homo sapiens), sequence (P21964 whole entry, looked up): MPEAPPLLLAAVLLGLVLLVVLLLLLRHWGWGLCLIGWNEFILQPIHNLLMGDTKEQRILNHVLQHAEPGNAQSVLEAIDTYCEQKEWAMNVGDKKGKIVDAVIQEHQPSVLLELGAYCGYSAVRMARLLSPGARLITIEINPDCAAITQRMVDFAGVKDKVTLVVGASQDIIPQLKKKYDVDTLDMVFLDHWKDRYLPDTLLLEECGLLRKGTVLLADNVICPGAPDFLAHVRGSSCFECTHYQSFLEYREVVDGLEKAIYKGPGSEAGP

[16] = target: Guanidinoacetate N-methyltransferase (Homo sapiens) (UniProt Q14353); experiment: as above; details: activity change, negative = inhibition: at 57.3 µM (top of the series) unless noted
[17] = target: Nicotinamide N-methyltransferase (Homo sapiens) (UniProt P40261); experiment: as above; details: MTase-Glo luminescence, SAH detection, recombinant enzyme; measured here: NNMT max response; stronger effect = lower value
Nicotinamide N-methyltransferase (Homo sapiens), sequence (P40261 whole entry, looked up): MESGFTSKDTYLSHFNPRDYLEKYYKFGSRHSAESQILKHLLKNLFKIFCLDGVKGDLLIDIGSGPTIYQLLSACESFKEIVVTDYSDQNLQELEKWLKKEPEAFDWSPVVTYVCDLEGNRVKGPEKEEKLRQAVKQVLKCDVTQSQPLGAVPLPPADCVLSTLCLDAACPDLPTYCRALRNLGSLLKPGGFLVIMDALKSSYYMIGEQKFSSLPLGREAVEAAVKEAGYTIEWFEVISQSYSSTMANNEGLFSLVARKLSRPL

[18] = qHTS drug screen for cell cycle checkpoint inhibitors in PARPi-resistant BRCA-mutant ovarian cancer cell lines. (AID 1963452; calls by dose curve; also: potency is read from the fitted curve at half-maximal effect); details: PEO1/OlaR viability, CellTiter-Glo luminescence, 96 h; for Z-AUC: stronger effect = lower value
Outline: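 PEO1, PEO4 and PEO1/OlaR ovarian cancer cells, 600 per well, exposed 96 h at 37C to a dilution series. Viability read by CellTiter-Glo luminescence, normalized to DMSO and empty wells; activity summarized as Z-AUC.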

[19] = system: NIH3T3; experiment: qHTS assay to identify novel small-molecules to repurpose for Merkel cell carcinoma treatment (AID 1296009); details: MCC and control cell lines, CellTiter-Glo viability, 72 h; at 44.8 µM (top of the series) unless noted; also: nearly all actives have a fitted effect of over 60% in size
Outline: as §2

[20] = Cytotoxicity counterscreen for inhibitors of SARS-CoV-2 cell entry (AID 1645845; calls by dose curve; also: % is scaled to controls: 0 for no effect and ±100 for the full control effect; nearly all actives have a fitted effect of over 50% in size)
Outline: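 Expi293F/hACE2 cells seeded overnight; cpd pin-transferred in DMSO, 1 h preincubation, + media, 48 h 37 C 5% CO2; ATPLite 1step luminescence; normalized to cells and no cells.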

[21] = measured here: PEO1 parental Z-AUC

O=C1N[C@@H](Cc2ccccc2)CN2CCCC[C@@H]12
inactive: Potency [1] | Potency [2] | Potency [3] | Potency [4] | outcome [5] | max response [6] 1.17% | outcome [7] | Potency [8] | Potency [9]

COCC(C(=O)OC1CC2CCC(C1)N2C)c1ccccc1 (configuration not stated)
inactive: Potency [10] | Potency [1] | Potency [2] | Potency [3] | Potency [4] | Potency [11] | outcome [5] | outcome [6] | outcome [7] | Potency [8]

CC(=O)O[C@@H]1[C@H]2CC[C@H]3[C@@](C)(O)[C@@H]4C[C@H](O)C(C)(C)[C@@]4(O)[C@H](O)C[C@@]13C[C@@]2(C)O
inactive: Potency [1] | Potency [2] | Potency [3] | Potency [4] | Potency [11] | max response [5] -9.56% | max response [6] 2.41% | Potency [12] | Potency [8] | Potency [9]

COC(=O)CC1CC2(C(=O)c3c(O)cccc3C2(O)C(=O)OC)C(C)O1 (configuration not stated)
inactive: Potency [1] | Potency [2] | Potency [3] | Potency [4] | Potency [11] | outcome [5] | max response [6] 3.88% | outcome [7] | Potency [8] | Potency [9]

COC1C=CC23c4cc5c(cc4COC2(O)CN(C)C3C1)OCO5 (configuration not stated)
inactive: Potency [10] | Potency [1] | Potency [2] | Potency [3] | Potency [4] | Potency [11] | outcome [5] | outcome [6] | outcome [7] | Potency [8]

COc1cc(N2CCN(C)CC2)ccc1N
-7.03%: activity [15]
inactive: Potency [1] | Potency [2] | Potency [3] | Potency [13] | Potency [14] | Potency [11] | max response [5] 1.34% | max response [6] -1.04% | Potency [8] | Potency [9]
-4.23%: activity change, negative = inhibition [16]
-3.44%: activity [17]

CN1C2CCC1CC(OC(=O)N1Cc3ccccc3NC1=O)C2 (configuration not stated)
inactive: Potency [1] | Potency [2] | Potency [3] | Potency [13] | Potency [14] | Potency [4] | max response [5] 2.89% | max response [6] -1.51% | Potency [12] | Potency [8]

CN[C@@H]1C[C@H]2O[C@@](C)([C@@H]1OC)n1c3ccccc3c3c4c(c5c6ccccc6n2c5c31)C(=O)NC4
-2.16: Z-AUC ([18]; measured here: PEO4 Z-AUC)
inactive: Z-AUC [18] -2.43
-2.26: Z-AUC [18, 21]

CN(C)c1cc2c(cc1Sc1nc3c(N)nccc3n1CCNCC(C)(C)C)OCO2
-4.13%: activity change, negative = inhibition [16]
-1.43: Z-AUC [18, 21]
active: Potency [18] 1.55 µM
-1: Z-AUC ([18]; measured here: PEO4 Z-AUC)
-13.6%: activity [15]
-41.4%: activity [17]

C=C(CO)C(=O)O[C@H]1CC(=C)[C@@H]2C[C@H](O)C(=C)[C@@H]2[C@H]2OC(=O)C(=C)[C@@H]21
-4.37%: activity change, negative = inhibition [16]
-6.26%: activity [17]
-80.9%: activity [15]

C[C@]12CC[C@H](O[C@@H]3O[C@H](CO)[C@@H](O)[C@H](O)[C@H]3O[C@@H]3O[C@H](CO)[C@@H](O)[C@H](O)[C@H]3O)CC1=CC[C@@H]1[C@@H]2CC[C@]2(C)[C@@H](C3=CC(=O)OC3)CC[C@]12O
active: Potency [4] 4.3 µM
inactive: Potency [2] | Potency [3] | Potency [11] | max response [5] -17%

C=C1C[C@]2(O)[C@@]3(C)CCC(=O)C(C)(C)C3=C(O)C(=O)[C@@]2(C)[C@@H]2C(=O)O[C@@](C)(C(=O)OC)C(=O)[C@@]12C
inactive: Potency [1] | Potency [4] | Potency [11] | max response [6] 1.74% | Potency [8] | Potency [9]

CCC1C2CC3C4N(C)c5ccccc5C45CC(C2C5O)N3C1O (configuration not stated)
inactive: Potency [1] | Potency [2] | Potency [4] | Potency [11] | max response [6] 6.75% | Potency [8] | Potency [9]

C[C@@H]1C[C@@H](O)[C@]2(O)O[C@@H]3C[C@@]4(C=O)C(CC[C@@H]5C4CC[C@]4(C)[C@@](O)(C6=CC(=O)OC6)CC[C@]54O)C[C@H]3OC2O1 (some centres not stated)
active: Potency [1] 1.59 µM | Potency [4] 1.12 µM | Potency [5] 5.02 µM
inactive: Potency [3]

N#Cc1cn([C@@H]2O[C@H](CO)[C@H](O)[C@@H]2O)c2ncnc(N)c12
inactive: Potency [2] | Potency [13] | Potency [14] | Potency [11]
-98.2%: activity [15]
-89.8%: activity [17]
active: Potency [4] 0.0073 µM | Potency [16] 38.3 µM | Potency [5] 0.092 µM | Potency [6] 0.0366 µM

COC1C(O)C(C)OC(OC2C(CO)O[C@@H](O[C@@H]3CC4CCC5C(CC[C@]6(C)[C@@H](C7=CC(=O)OC7)CC[C@]56O)[C@@]4(C)[C@H](OC(C)=O)C3)C(O)C2O)C1O (some centres not stated)
inactive: Potency [2] | Potency [3] | Potency [11] | outcome [19] inactive [at 17.4 µM]
active: Potency [1] 2.73 µM | Potency [4] 2.42 µM | Potency [5] 4.32 µM | Potency [8] 10 µM

CN1C[C@@H]2CN(c3ccc(-c4ccccc4)nn3)C[C@@H]2C1
inactive: Potency [1] | Potency [2] | Potency [3] | Potency [13] | Potency [4] | Potency [11] | max response [5] -2.1% | outcome [19] | Potency [8] | Potency [9]

C=C1[C@@H](C)C2[C@H](Cc3ccccc3)NC(=O)[C@@]23C(/C=C/C[C@H](C)C[C@@](C)(O)/C=C/[C@@H]3OC(C)=O)[C@@H]1O (some centres not stated)
inactive: Potency [2] | Potency [3] | Potency [11]
active: Potency [1] 2.91 µM | Potency [4] 0.205 µM | Potency [5] 0.13 µM

Cc1sc2c(c1C)C(c1ccc(Cl)cc1)=N[C@@H](CC(N)=O)c1nnc(C)n1-2
-0.858 and -0.588: Z-AUC [18, 21]
-1.13 and -0.593: Z-AUC ([18]; measured here: PEO4 Z-AUC)
inactive: Potency [2] | Potency [3] | Potency [13] | Potency [14] | Potency [20] | Potency [11] | Z-AUC [18] -0.829 and -0.822 | max response [5] -29.9%
active: Potency [4] 51.5 nM and 148 nM | Potency [9] 0.891 µM
